“And” between values parts separate entries of the source, which are not always exact repeats. Equal values may be shown once. About 17,000 (4.4%) of roughly 390,000 compounds were called active. Where a call stands in place of a potency, no number is given. Roughly 8% stayed inconclusive and do not appear here. Calls come from the whole dose curve; as a rule, active = well fitted inhibition curve with a large enough effect; inconclusive = small, poorly fitted or top-dose-only effect; inactive = no such curve, though single readings can be large or run the other way. The full list was thinned out, with actives kept by preference.
These compounds were tested against Lysine-specific demethylase 4A (Homo sapiens) (UniProt O75164) (assay: qHTS Assay for Inhibitors of JMJD2A-Tudor Domain). Conditions: AlphaScreen JMJD2A-Tudor / H3K4me3 peptide binding; series mostly up to 114 µM.
Chain of Lysine-specific demethylase 4A (Homo sapiens) (O75164 whole entry, looked up, the tested form may be a part): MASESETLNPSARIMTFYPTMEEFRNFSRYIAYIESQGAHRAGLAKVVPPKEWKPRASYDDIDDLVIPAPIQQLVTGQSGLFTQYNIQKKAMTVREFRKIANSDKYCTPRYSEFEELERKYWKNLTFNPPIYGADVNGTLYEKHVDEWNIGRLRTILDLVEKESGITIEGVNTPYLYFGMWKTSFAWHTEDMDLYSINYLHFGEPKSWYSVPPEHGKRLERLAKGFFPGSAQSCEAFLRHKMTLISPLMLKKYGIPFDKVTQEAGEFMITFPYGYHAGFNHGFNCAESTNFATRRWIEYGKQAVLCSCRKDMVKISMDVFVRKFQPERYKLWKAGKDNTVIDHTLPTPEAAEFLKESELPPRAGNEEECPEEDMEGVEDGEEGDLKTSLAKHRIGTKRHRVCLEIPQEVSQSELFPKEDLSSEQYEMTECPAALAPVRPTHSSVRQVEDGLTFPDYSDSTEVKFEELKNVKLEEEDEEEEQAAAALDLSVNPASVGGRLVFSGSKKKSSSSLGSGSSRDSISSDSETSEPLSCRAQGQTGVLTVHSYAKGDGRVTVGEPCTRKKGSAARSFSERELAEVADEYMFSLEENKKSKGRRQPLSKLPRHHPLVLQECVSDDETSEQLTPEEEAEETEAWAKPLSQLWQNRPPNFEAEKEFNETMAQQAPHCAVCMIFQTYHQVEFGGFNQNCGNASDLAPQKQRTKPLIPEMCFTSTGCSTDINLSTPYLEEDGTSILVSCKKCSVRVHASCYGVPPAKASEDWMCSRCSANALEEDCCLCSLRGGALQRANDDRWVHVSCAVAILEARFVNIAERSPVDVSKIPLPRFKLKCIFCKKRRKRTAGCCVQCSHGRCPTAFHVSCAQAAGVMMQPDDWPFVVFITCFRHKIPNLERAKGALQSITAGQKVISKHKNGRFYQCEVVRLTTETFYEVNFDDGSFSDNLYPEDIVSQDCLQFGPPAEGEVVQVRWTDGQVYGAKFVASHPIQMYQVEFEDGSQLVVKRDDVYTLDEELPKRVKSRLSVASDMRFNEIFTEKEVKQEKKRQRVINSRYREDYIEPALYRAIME
Note: nearly all actives have a fitted effect of over 50% in size.
Potency is the fitted concentration of half-maximal effect.

Row | Compound | Potency
1 | CC(C)c1ccc(Cc2nnc(NCCCO)[nH]c2=O)cc1 | inactive
2 | COc1cc(NS(=O)(=O)c2ccc3ccccc3c2)c2ncccc2c1 | inactive
3 | Cc1ccc(-c2ccc(CCC(=O)O)n2-c2ccc(C(N)=O)cc2)cc1 | inactive
4 | Cc1cc(C=O)c(C)n1-c1ccc(NC2CCCCC2)c([N+](=O)[O-])c1 | 17.8 µM (active)
5 | CCCn1c2ccccc2c2cnn(CC(=O)N(C)c3ccccc3CC)c(=O)c21 | inactive
6 | CC(C)c1ccc(NS(=O)(=O)c2ccc3[nH]cc(C(=O)NC4CCCC4)c(=O)c3c2)cc1 | inactive
7 | O=C(NCc1ccccn1)[C@]1(C(F)(F)F)C[C@H](CCc2ccccc2)CCCO1 | 39.8 µM (active)
8 | CC1=C(C(=O)N2CCN(c3cccc(C(F)(F)F)c3)CC2)C2(CCCCC2)OC1=O | inactive
9 | O=C(O)c1n[nH]nc1-c1ccccc1 | 4.47 µM (active)
10 | Cc1ccc(Cl)cc1NC(=O)Cc1ccc(-n2c(C)nc3cccnc32)cc1 | inactive
11 | CCc1nc2ccc(C(=O)N3CCN(c4cc(Cl)ccc4C)CC3)cc2nc1CC | inactive
12 | Cc1cc(C)cc(-n2ccnc2SCC(=O)Nc2nc3ccccc3s2)c1 | inactive
13 | COC(=O)c1ccc(COc2ccc(/C=N/NC(=O)C(=O)Nc3ccc(OC)cc3)cc2OC)o1 | inactive
14 | COc1ccc(-c2nc3sc(CCNS(=O)(=O)c4ccc(F)c(C)c4)c(C)n3n2)cc1 | inactive
15 | O=c1[nH]c2ccccc2n2c(-c3ccccc3)nnc12 | 7.94 µM (active) and 5.62 µM (active)
16 | CC1=C/C(=N\OS(=O)(=O)c2ccccc2)C=CC1=O | 22.4 µM (active)
17 | CNc1ccc(-c2nc(-c3ccccc3C)no2)cc1[N+](=O)[O-] | inactive
18 | Cc1nnc(OCC(=O)NCCC2=CCCCC2)c2ccccc12 | inactive
19 | CCOC(=O)c1ccc(NC(=O)CCS(=O)(=O)c2ccc(C)cc2)cc1 | inactive
20 | COc1ccc(S(=O)(=O)c2cn(C)c3cc(N4CCCCC4)c(F)cc3c2=O)cc1 | inactive
21 | OCCNCCOc1ccc(Cl)c(Cl)c1 | inactive
22 | CCOCCCNCc1ccc(OCc2ccc(F)cc2)c(OC)c1 | inactive

Row | Compound | Potency
23 | COc1ccc(N2CCN(C(CNS(=O)(=O)c3ccc(C)cc3)c3ccccc3)CC2)cc1 (stereo not given) | 20 µM (active)
24 | Oc1c(C(c2ccccn2)N2CCOCC2)ccc2cccnc12 (stereo not given) | 17.8 µM (active)
25 | Cc1cccc(C(=O)OC(C)CN2CCCC2)c1 (stereo not given) | inactive
26 | COC(=O)c1c(NC(=O)c2c(Cl)cnn2C)sc(C)c1C | inactive
27 | CN(C)c1ccc(C2N(C)C(=O)c3ccccc3N2C)cc1 (stereo not given) | inactive
28 | CS(=O)(=O)N(CC(=O)NCc1ccco1)c1ccc2c(c1)OCO2 | inactive
29 | COc1ccccc1-n1cn[nH]c1=S | 25.1 µM (active)
30 | O=C(CSCc1cnn(-c2ccccc2)c1-n1cccc1)NCc1ccccc1Br | inactive
31 | CCc1nc2onc(C)c2c(=O)n1CC(=O)O | inactive
32 | Cc1ccccc1NC(=O)CN1C(=O)C(C)(C)c2ccccc21 | inactive
33 | Cc1ccc(S(=O)(=O)N(CC(=O)Nc2ccc(Cl)cc2Cl)c2ccccc2C)cc1 | inactive
34 | Cc1csc2nc(COC(=O)c3ccc(NC(=O)COc4ccccc4F)cc3)cc(=O)n12 | inactive
35 | C#CCOCCOCCOCCNc1nc(N2CCN(C(=O)CCCCCCCCCCNC(=O)[C@H](CCCCN)n3cc(C)nn3)CC2)nc(N2CCN(C(=O)CCCCCCCCCCNC(=O)[C@H](CO)n3cc(CCCSC)nn3)CC2)n1 | 56.2 µM (active)
36 | CC1=C(C(=O)Nc2ccccc2)C(c2ccc(C)cc2)n2nc(SCc3ccccc3C)nc2N1 (stereo not given) | inactive
37 | COc1cccc2sc(NNC(=O)c3nc4ccccc4s3)nc12 | 50.1 µM (active)
38 | CCOC(=O)c1cc2c(=O)n3ccccc3nc2n(CCCOC)c1=NC(=O)C(C)Oc1ccccc1 (stereo not given) | inactive
39 | Cc1ccc(-c2nc3cccc(C)n3c2Nc2ccc3c(c2)OCCO3)cc1 | 11.2 µM (active)
40 | Cc1ccc(C(=O)N2CC(=O)Nc3ccc(F)cc3C2c2ccc(F)cc2)cc1 (stereo not given) | inactive
41 | Cc1ccc(-n2nc(CO)c(C(=O)NCCc3ccccc3)n2)cc1 | inactive
42 | COc1ccc(NC(=O)CSC2=Nc3ccccc3C3=NC(CC(=O)NCc4ccccc4OC)C(=O)N23)cc1Cl (stereo not given) | inactive
43 | COc1ccc(OCCn2cc(C(=O)C3CCCCC3)c3ccccc32)cc1 | inactive
44 | CC(C)c1ccc(C(=O)NCCCc2ccccc2)cc1 | inactive

Row | Compound | Potency
45 | CCOC(=O)C(Sc1ncc(C#N)c(N)n1)C(C)C (stereo not given) | 44.7 µM (active)
46 | COc1cc(OC)c(OC)cc1/C=C/c1nc2cc3ccccc3cc2c(=O)n1-c1ccc(F)c(Cl)c1 | inactive
47 | Cc1ccc(CNC(=O)CSC2=Nc3ccccc3C3=NC(C)C(=O)N23)cc1 (stereo not given) | inactive
48 | COc1ccc(OC)c(-c2csc(-c3c(N)c(C(=O)c4ccccc4)n4ccccc34)n2)c1 | inactive
49 | COc1ccc2oc(-c3ccc(C)c(NC(=O)c4sc5ccccc5c4Cl)c3)nc2c1 | inactive
50 | O=C(Cc1ccc(Cl)cc1)NC1CCS(=O)(=O)C1 (stereo not given) | inactive
51 | O=C(Nc1ncccc1O)c1ccc(C(=O)c2ccccc2)cc1 | inactive
52 | COc1ccc(CN2C(=O)C(NC(=O)c3cccc(C)c3)(C(F)(F)F)N=C2c2ccccc2)cc1 (stereo not given) | inactive
53 | Cc1ccc(C)c(N2CCN(CCCNC(=O)Nc3ccc(Cl)cc3)CC2)c1 | inactive
54 | Cc1ccccc1OCc1nc2c3cnn(-c4ccccc4F)c3ncn2n1 | inactive
55 | CC(C)(C)c1ccc(/C=C/C(=O)Nc2ncccn2)cc1 | inactive
56 | Cc1cccc(N2CCN(C(=O)c3oc(=O)c4ccccc4c3-c3ccccc3)CC2)c1C | inactive
57 | COc1cc2c(=O)c(S(=O)(=O)c3ccc(C(C)C)cc3)cn(Cc3ccccc3C)c2cc1OC | inactive
58 | C=CCN(CC=C)CCOc1ccccc1[N+](=O)[O-] | 1 µM (active)
59 | O=C(CCc1ccccc1)NCc1ccc2c(c1)CCN2C(=O)c1ccccc1 | inactive
60 | Cc1ccc(-c2nn(CCC(=O)Nc3ccc(Cl)c(Cl)c3)c(=O)c3ccccc23)cc1 | inactive
61 | COC(=O)c1cnn(-c2ccc(C(=O)Nc3ccc(OC(F)(F)F)cc3)cc2)c1N | inactive
62 | CCCOc1ccc(-c2cccc(NS(=O)(=O)c3ccccc3)c2)nn1 | inactive
63 | CN(C(=O)CCN1C(=O)/C(=C/c2ccccc2F)SC1=S)C1CCS(=O)(=O)C1 (stereo not given) | inactive
64 | Cc1ccccc1CSc1nnc(-c2cccnc2)n1N | inactive
65 | COc1cc(OC)c(N(C)C(=O)c2cc3c(=O)oc4ccccc4c3s2)cc1Cl | inactive

Source: PubChem BioAssay AID504339 (National Center for Advancing Translational Sciences (NCATS), 2011)
